# Measurements from the supplement of paper PMC8387472.
# Structures can show the parent of a compound that is named as a salt. ± gives the standard deviation of the averaged measurements.
# Tested on: mESC LDLR-Dup GFP reporter (SpCas9 MH-deletion repair)
# Assay: fraction of GFP+ cells relative to DMSO control (fold change); higher = more MH-deletion repair to in-frame LDLR (or more editing)
# Conditions: 2 µM; 7 days post-transfection
row,Compound,fraction of GFP+ cells
1,Cc1nc(-c2cccnc2)sc1C(=O)Nc1ccccc1-c1cn2c(CN3CCOCC3)csc2n1,1.34 ± 0.54
2,Nc1nc(OCC2CCCCC2)c2[nH]cnc2n1,0.88 ± 0.14
3,NC(=O)c1ccc(I)c([N+](=O)[O-])c1 [Iniparib (BSI-201)],1.03 ± 0.039
4,O=C(Nc1ccccc1-c1cn2c(CN3CCNCC3)csc2n1)c1cnc2ccccc2n1,1.19 ± 0.68
5,O=C(NC(NC(=S)Nc1ccc(F)c([N+](=O)[O-])c1)C(Cl)(Cl)Cl)C(c1ccccc1)c1ccccc1 (centres undefined),0.561 ± 0.13
6,CN(C)C(=O)c1cc2cnc(Nc3ccc(N4CCNCC4)cn3)nc2n1C1CCCC1 [Ribociclib (LEE011)],1.04 ± 0.21
7,CO[C@@H]1[C@@H](OC(N)=O)[C@@H](O)[C@H](Oc2ccc3c(O)c(NC(=O)c4ccc(O)c(CC=C(C)C)c4)c(=O)oc3c2C)OC1(C)C [Novobiocin Sodium],1.09 ± 0.072
8,COc1c(O)cc(O)c2c(=O)cc(-c3ccccc3)oc12 [Wogonin],0.728 ± 0.15
9,O=C(O[C@@H]1Cc2c(O)cc(O)cc2O[C@@H]1c1cc(O)c(O)c(O)c1)c1cc(O)c(O)c(O)c1 [(-)-Epigallocatechin Gallate],0.828 ± 0.097
10,CC1COc2c(N3CCN(C)CC3)c(F)cc3c(=O)c(C(=O)O)cn1c23 (centres undefined) [Ofloxacin],1.08 ± 0.19
11,NS(=O)(=O)C#Cc1ccccc1,1.11 ± 0.052
12,O=c1[nH]c(C2CCCN2)nc2c1oc1ccc(Cl)cc12 (centres undefined),1.11 ± 0.15
13,Cc1cn([C@H]2O[C@@H](CO)[C@H](O)[C@H]2F)c(=O)[nH]c1=O [Clevudine],0.898 ± 0.28
14,NCCOc1cc(C(=O)Nc2cc(OCCN)c3ccccc3n2)nc(C(=O)Nc2cc(OCCN)c3ccccc3n2)c1 [Pyridostatin Trifluoroacetate Salt],0.824
